Data published in PubChem BioAssay.
Values without a mark were called inactive. Calls of active or inactive are those of the source.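 How the source made its calls: active means compounds lowering colon cancer cell viability after pretreatment blocking the GSK3B kinase; inactive means the rest.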

experiment: growth inhibition of GSK3B-pretreated HCT116 cells – cell-based, CellTiter-Glo, 0.2 to 20 µM (AID 1117336); details: HCT116 viability after GSK3B inhibitor, at 20 µM, hits give high values

SMILES	viability decrease
CC(=O)N(CC(=O)N(C)C)c1ccccc1	-5.9%
CC(=O)CC/C=C(\C)CC/C=C(\C)CC/C=C(\C)CCC=C(C)C	-2.15%
OCC=Cc1ccccc1	-8.2%
NC(=O)C(=O)N/N=C/c1ccc([N+](=O)[O-])o1	17.6%
CCOC(CN1CCN(CC(C)C(=O)c2ccccc2)CC1)c1ccccc1 (centres undefined)	-4.9%
Nc1nnnn1-c1ccccc1	-7.65%
NC(N)=NN=C(/C=C/c1ccc([N+](=O)[O-])o1)/C=C/c1ccc([N+](=O)[O-])o1	99.3% (active)
Nc1ccc(C(=O)Nc2ccccc2N)cc1	39.9% (active)
CN1N=C(C(N)=O)CCC1=O	3.8%
C=CCNc1nc(NCC=C)nc(N2CCN(C(c3ccc(F)cc3)c3ccc(F)cc3)CC2)n1	50.3% (active)
Nc1ccc(S(=O)(=O)Nc2ccccc2)cc1	-9.8%
CN(C)CCN(Cc1ccsc1)c1ccccn1	4.6%
NCc1ccccc1Sc1ccccc1CO	-138%
CCCCCCCCCCCCCCCC[N+](C)(C)CC	99% (active)
COc1cc(NS(=O)(=O)c2ccc(N)cc2)nc(C)n1	-0.6%
C=Cc1c(C)c2cc3nc(cc4[nH]c(cc5nc(cc1[nH]2)C(C)=C5CCC(=O)O)c(CCC(=O)OC)c4C)[C@@]1(C)C3=CC=C(C(=O)OC)[C@@H]1C(=O)OC	97.7% (active)
N[C@H]1CN(c2c(F)cc3c(=O)c(C(=O)O)cn(C4C[C@@H]4F)c3c2Cl)CC12CC2 (some centres undefined)	40.5%
NC(=O)NC1N=C([O][Al])NC1=O (centres undefined)	13.8%
Cc1cccc(C)c1NC(=O)CN1CCCC1	4.2%
CC(=O)Nc1ccc(/C=N/NC(N)=S)cc1	-4.65%

SMILES	viability decrease
NCCNc1cccc2ccccc12	-5.55%
O=c1[nH]c(=O)n([C@H]2O[C@H](CO)[C@@H](O)[C@@H]2O)cc1/C=C\Br	-12.2%
O=C1NC(c2ccccc2)(c2ccccc2)C(=O)N1COP(=O)(O)O	-27%
CCN(CC)CCSC(=O)C(c1ccccc1)c1ccccc1	6.7%
O=C(O)Cc1csc(-c2ccc(Cl)cc2)n1	-4.4%
COc1cc2nc(Cl)nc(N)c2cc1OC	13.3%
NC(=S)N=Nc1ccc(NN=C(N)N)cc1	-24.6%
C[C@@H](O)[C@H](N)C(=O)O	-7.25%
Cc1cnc(NS(=O)(=O)c2ccc(N)cc2)nc1	7.4%
CCCCCOc1ccc(C2SC(=O)NC2=O)cc1OCC (centres undefined)	46.8%
FC1(F)C(F)(F)C(F)(F)C2(F)C(F)(F)C(F)(F)C(F)(F)C(F)(F)C2(F)C1(F)F (centres undefined)	17%
CCCCC[C@H](O)C=C[C@H]1[C@H](O)CC(=O)[C@H]1CC=CCCCC(=O)O	-18.4%
Cc1cc(N)c2cc(NC(=O)Nc3ccc4nc(C)cc(N)c4c3)ccc2n1	54.4% (active)
CCCCC(O)/C=C(C)/C=C/C=C/C(=O)N1CCCC1=O (centres undefined)	1.6%
CC(C)(C)c1nnc(NS(=O)(=O)c2ccc(N)cc2)s1	7.2%
CC1(C)OC[C@@H](COC(=O)CCc2ccc(OC[C@@H](O)CNCCNC(=O)N3CCOCC3)cc2)O1	-3.9%
CC(CCc1ccc2c(c1)OCO2)NN (centres undefined)	57.8% (active)
CCCOc1ccc2c(c1)CC[C@@H]1[C@@H]2CC[C@]2(C)C(OC)CC[C@@H]12 (some centres undefined)	69.6% (active)
CC/C=C(\C(=O)N[C@@H]1C(=O)N2C(C(=O)OCOC(=O)C(C)(C)C)=C(COC(N)=O)CS[C@H]12)c1csc(N)n1	-5.5%
